# A selection: hits, their analogues and other compounds. The true share with any hit is near 21%.
# Cycloheximide cs = counter-screen hit for Shiga toxin inhibitors, cycloheximide; cell reporter, cycloheximide protein synthesis inhibition counterscreen; max response, %; actives 12% (n = 300,000); in the data active = max response mostly above about 13%, no sharp cut-off; inactive = mostly below about 14%; note: read at 38.3 µM for the half of the compounds with a filed dose; 0% is about no effect
# Pf growth 48h = P. falciparum growth inhibition at 48 hours (one generation); P. falciparum luciferase growth in erythrocytes, 48 h; Potency, µM (top dose mostly 28.7 µM), inactives show top-dose activity change, negative = inhibition, most hits filed as inhibitors; actives 5.9% (n = 310,000); AID 504832; note: potency is the fitted concentration of half-maximal effect; % is set by controls: 0 for no effect and ±100 for the full control effect
#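 Luciferase-expressing P. falciparum in infected erythrocytes (2% hematocrit, 0.1% parasitemia final) in RPMI 1640/0.5% Albumax were exposed to compound for 48 hours at 37 C, 5% CO2; growth read as luminescence.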
# Shiga toxin inh = inhibitors of Shiga toxin in Vero cells; Vero cells, Shiga toxin protein synthesis inhibition reporter; inhibition, % at 38.7 µM; actives 9.2% (n = 290,000); AID 2315; in the data active = inhibition mostly above about 28%, no sharp cut-off; inactive = mostly below about 43%; note: 0% is about no effect
# Pf growth 96h = P. falciparum growth inhibition at 96 hours; Potency, µM (doses to about 28.7 µM), without a hit: at the top dose activity change, negative = inhibition, actives largely listed as inhibitors; actives 6.9% (n = 320,000); P. falciparum luciferase reporter growth, 96 h; AID 504834; note: potency is the fitted concentration of half-maximal effect; % is set by controls: 0 for no effect and ±100 for the full control effect
#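 Erythrocytes infected with luciferase-expressing P. falciparum were dispensed at 2% hematocrit and 0.05% parasitemia (final), then incubated with compounds 96 hours at 37 C in 5% CO2. Luminescence after detection reagent addition reported growth.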
# * = called active by the depositor; u = inconclusive; x = no result given; + = active, no number. Unless noted, calls come from the whole dose curve; as a rule, active = well fitted inhibition curve with a large enough effect; inconclusive = small, poorly fitted or top-dose-only effect, or another doubt; inactive = no such curve, though single readings can be large or run the other way.
SMILES,Cycloheximide cs,Pf growth 48h,Shiga toxin inh,Pf growth 96h
O=C(CCN1C(=O)/C(=C/c2ccccc2F)SC1=S)NCCCn1ccnc1,-2,u,-3,u
Cc1cc(Cl)ccc1OCC(=O)NN1C(=O)C2C3C=CC(C3)C2C1=O (stereo not drawn),-1,42%,-9,-18%
COc1cccc(NC(=O)COC(=O)CCC2CCCC2)c1,x,0%,x,-6%
CS(=O)(=O)c1ccccc1C(=O)Nc1ccc(-c2nc3ccccc3o2)cc1,31*,-3%,65*,u
CCOC(=O)Cc1csc(NC(=O)Nc2ccc(OC(F)(F)F)cc2)n1,23*,12µM*,45*,9.3µM*
COc1ccccc1NC(=O)COC(=O)c1ccccn1,-5,2%,-13,-6%
C/C(=N\NC(=O)OC(C)(C)C)c1cccc([N+](=O)[O-])c1,11,54%,29*,4%
CCN(CC(=O)Nc1ccc(NC(C)=O)cc1)C(=O)c1ccccc1CCc1ccccc1,x,4%,x,-5%
COc1cccc(C(=O)Nc2sc(C(C)C)cc2C(N)=O)c1OC,-2,u,-5,13µM*
COC(=O)CSc1nc(N)c2c3c(sc2n1)CCCC3,16*,7%,46,29%
CCOC(=O)C(O)C1CCc2c([nH]c3ccc(C)cc23)C1=O (stereo not drawn),25*,u,50,42%
CC(NCc1ccc2c(c1)OCO2)C(=O)NC1CCCc2ccccc21 (stereo not drawn),-3,-7%,-34,x
CCC(=O)Nc1sc2c(c1C(=O)N(C)C)CCCCC2,-4,-26%,-4,7%
CCOC(=O)C1CCN(C(c2cccnc2)c2c(NC(=O)c3ccco3)sc(C)c2C)CC1 (stereo not drawn),21*,0.29µM*,32,-4%
O=c1cc(CN2CCC3(CC2)OCCO3)c2c(ccc3ccccc32)o1,1,u,4,x
Cc1ccc(NC(=O)c2ccc(C)cc2)cc1,x,129%,x,163%
COC(=O)c1sccc1NC(=S)Nc1ccccc1,-6,0%,-2,86%
CCOc1ccc(C(=O)/C=C/Nc2ccc(S(=O)(=O)Nc3onc(C)c3C)cc2)cc1,20*,37%,85*,2%
N#C/C(=N\Nc1cccc(C(F)(F)F)c1)C(=O)c1ccsc1,68*,142%,94*,-4%
CCO[C@@H]1OC(C(=O)N2CCCCCCC2)=C[C@H](c2ccc(C(F)(F)F)cc2)[C@H]1CCCO,-2,-28%,-5,u
Cc1cccc(C)c1NC(=O)CSc1nnc(Cn2nnc(-c3ccccc3)n2)n1-c1ccccc1,-1,9.3µM*,-11,-17%
O=S(=O)(NCCN1CCOCC1)c1cc(Cl)c(Cl)cc1Cl,0,-1%,-14,13µM*
O=C(c1ccco1)N1CCN(Cc2nnc(-c3cccc(Br)c3)o2)CC1,5,5%,20,-4%
Cc1cc(C)c2c(=O)n(-c3ccccc3)[nH]c2n1,51*,201%,88*,x
CCN(CC)S(=O)(=O)c1cccc(C(=O)OCC(=O)NCc2ccccc2OC)c1,x,u,x,15%
SMILES,Cycloheximide cs,Pf growth 48h,Shiga toxin inh,Pf growth 96h
CCCN(C(=O)CSCC(=O)Nc1ccc(OC)cc1)c1c(N)n(Cc2ccccc2)c(=O)[nH]c1=O,x,-18%,x,8%
Cc1cc(OCC(=O)NCCO)ccc1Cl,-3,8%,7,53%
COc1cc(OC)c(NC(=O)Cn2cnc3sc(C)c(S(=O)(=O)N4CCOCC4)c3c2=O)cc1Cl,-6,u,-5,1%
Brc1ccc(-c2ccc(/C=N/Nc3nc(N4CCOCC4)nc(N4CCOCC4)n3)o2)cc1,3,12µM*,-4,11%
CCCC[C@@H](C=O)NC(=O)[C@H](CC(C)C)NC(=O)[C@H](CC(C)C)NC(C)=O,42*,x,77*,x
CCCCNC(=S)Nc1ccc(F)cc1,0,-24%,12,-28%
COc1ccc(NC2CCCN(C(=O)c3ccc4[nH]c(C)c(C)c4c3)C2)cc1OC (stereo not drawn),9,u,10,14%
Cc1cccc(OCCNc2cc(N3CCOCC3)ccc2[N+](=O)[O-])c1,30*,u,26*,u
CC(=O)c1sc(C(C)(C)C)cc1NC(=O)CCC(=O)O,1,84%,2,-13%
NS(=O)(=O)c1cccc(NC(=O)COC(=O)CNC(=O)c2ccc(-c3ccccc3)cc2)c1,x,9%,x,-23%
Cc1cccc(C)c1NC(=O)CN(C)C(=O)Cc1cccc(C(F)(F)F)c1,21,u,31*,-21%
CN(C(=S)NC(=O)c1ccccc1Br)C1CCCCC1,4,-12%,25,4.7µM*
O=S(=O)(c1ccccc1)N(CC(O)COc1ccccc1)c1ccccc1 (stereo not drawn),-3,-15%,-5,-1%
COc1ccccc1C1CCN(c2cc(O)ccc2[N+](=O)[O-])CC1,1,u,-3,u
Cc1c(C(=O)NCc2ccccn2)oc2ccc(Br)cc12,x,54%,x,108%
O=C(CCN1C(=O)[C@@H]2Cc3ccccc3CN2C1=O)N[C@H](C(=O)O)c1ccccc1,-2,23%,17,-23%
O=C(CSCc1cccc(Cl)c1)OCc1nc2ccsc2c(=O)[nH]1,x,26%,x,6%
Cc1coc2cc3oc(=O)c(CCC(=O)NCCCn4ccnc4)c(C)c3cc12,-1,-12%,7,10µM*
C[N+](C)(C)CC(=O)Nc1ccc(Cl)cc1C(=O)c1ccccc1,-1,12µM*,19,20%
CCOC(=O)c1cnc2ccc(C)cc2c1NCCO,-1,13µM*,-6,u
O=C(N/N=C/c1ccc(O)cc1O)c1ccncc1,2,u,15,12µM*
Cc1ccc(C)c(S(=O)(=O)N2CCN(C(=O)C3CCN(c4ncnc5sc(C)c(C)c45)CC3)CC2)c1,x,5.2µM*,x,u
O=C(CCN1CCN(c2ccc(Cl)cc2)CC1)Nc1ccccc1F,6,59%,-2,2.9µM*
CNC(=O)CCN(Cc1ccco1)S(=O)(=O)c1ccc(OC)c(OC)c1,1,35%,-3,30%
CCOC(=O)c1ccc(CNC(=O)C2CCC(=O)N(CCc3ccccc3)C2)o1 (stereo not drawn),1,-19%,18,-15%
SMILES,Cycloheximide cs,Pf growth 48h,Shiga toxin inh,Pf growth 96h
Fc1ccc(-n2nnc(-c3cccnc3)n2)cc1,42*,113%,70*,98%
CCCn1c(=O)c2sccc2n2c(CCCC(=O)NCc3ccco3)nnc12,-2,u,-4,15µM*
CCC(CC)C(=O)c1c[nH]c(C(=O)NCc2cccnc2)c1,9,-10%,-6,59%
CCCCC(=O)Nc1ccc(NC(=O)C(C)C)cn1,26*,51%,73*,x
CCCCNC(=O)c1ccc2c(c1)ncn2C1CCCCC1,12,u,-4,u
CCOC(=O)C1CCN(c2nc3cc(OC)ccc3cc2C#N)CC1,4,2%,20,151%
COC(=O)c1sccc1NC(=O)Nc1cccc(C)c1,32*,294%,60*,u
NC(=O)CC(NC(=O)Cc1ccc(Br)cc1)c1ccc(N2CCC(N3CCCCC3)CC2)c([N+](=O)[O-])c1 (stereo not drawn),-4,11%,-8,-15%

# Screening results: PubChem, National Center for Advancing Translational Sciences (NCATS)
